In PubChem BioAssay (NCATS):
Records with an inconclusive call do not appear. Entries that show only a call come without a potency. Activity calls are given as the source filed them. Unless noted, the call rests on the fitted dose curve; in most records, active means well fitted curve in the direction sought with a large enough effect; inconclusive means small, poorly fitted or top-dose-only effect, or another doubt; inactive means no such curve, though single readings can be large; an effect the other way counts as inactive or inconclusive.

What was measured:
ATS95 = assay: qHTS profiling for inhibitors of Plasmodium falciparum proliferation (AID 504749); further: nearly all actives have a fitted effect of over 60% in size; settings: P. falciparum in erythrocytes, SYBR Green DNA, 72 h; series mostly up to 28.7 µM
In short: (§1)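 Parasite proliferation within erythrocytes, 72 h exposure. Endpoint: SYBR Green I fluorescence after overnight lysis at room temperature. Controls: 0.29 uM artemisinin, DMSO.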

CP203 = assay: as above; settings: P. falciparum in erythrocytes, SYBR Green DNA, 72 h; series mostly up to 28.7 µM
In short: as §1

CP262 = assay: as above; settings: P. falciparum in erythrocytes, SYBR Green DNA, 72 h; series mostly up to 28.7 µM
In short: as §1

[1] = NCATS anti-infectives library activity on HEK293 viability as a counter-qHTS vs the C. elegans viability qHTS (AID 1745854); settings: HEK293 viability counter-screen; series mostly up to 41.8 µM;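 further: HEK293 cells exposed to compounds for 24 hr before the viability read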
In short: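 HEK293 cells (1,500/well) exposed 24 hr at 37C to 1:5 titrations, up to 41.7 uM final; counter-screen to a C. elegans viability qHTS. Viability by CellTiter-Glo luminescence after 10 min at room temperature; digitonin as control.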

[2] = qHTS Assay for Identification of Small Molecule Antagonists for Thrombopoietin (TPO) Signaling Pathway (AID 918); settings: TPO-dependent cell signaling reporter, antagonist mode; further: potency means the concentration at half of the fitted maximal effect; nearly all actives have a fitted effect of over 60% in size
In short: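 Murine Ba/F3 cells expressing human TPO receptor and a Glycoprotein IIb promoter-luciferase reporter, IL-3-starved overnight, treated with compound plus TPO at EC50 (26 pM final). After 24 h at 37 C, luminescence read to detect inhibitors.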

[3] = target: Alpha-galactosidase (Coffea arabica) (UniProt Q42656); assay: Counterscreen for Glucocerebrosidase Inhibitors: qHTS Assay for Coffee Bean alpha-Galactosidase at pH 4.5 (AID 957); settings: purified coffee bean alpha-galactosidase, fluorogenic substrate; series mostly up to 76.9 µM
In short: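 Coffee bean enzyme (2 nM) with 80 uM 4-methylumbelliferyl alpha-D-galactopyranoside in 50 mM citric acid, 0.005% Tween-20, pH 4.5, 20 min at room temperature; compounds 0.7 nM–77 uM. Stopped at pH 10, fluorescence 365/440 nm; AC50 from Hill fits.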

[4] = target: Alpha-galactosidase (Coffea arabica) (UniProt Q42656); assay: Counterscreen for Glucocerebrosidase Inhibitors: qHTS Assay for Coffee Bean alpha-Galactosidase at pH 5.9 (AID 998); settings: coffee bean alpha-galactosidase enzyme assay; series mostly up to 76.9 µM
In short: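 Green coffee bean enzyme (2 nM final) was incubated with compounds (0.7 nM–77 uM) and 4-methylumbelliferyl alpha-D-galactopyranoside (80 uM) in citrate buffer pH 5.9, 20 min at room temperature. High-pH stop; fluorescence 365/440 nm; AC50 from Hill fits.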

[5] = High Content Imaging Cell-Based qHTS for Inhibitors of the mTORC1 Signaling Pathway in MEF (Tsc2-/-, p53-/-) Cells (AID 2666); settings: series mostly up to 38.3 µM;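 further: percent of cells scored positive for phospho-rpS6 Ser235/236 immunostaining by imaging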; further: potency means the concentration at half of the fitted maximal effect
In short: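 Read-out: % positive cells per well, with thresholds from highest- and lowest-signal wells, based on phospho-rpS6 (Ser235/236) intensity normalized to Hoechst nuclear stain. Cells: Tsc2-/-, p53-/- MEFs carrying empty vector; compound 24 hrs, 37 degree Celsius.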

[6] = High Content Imaging Cell-Based qHTS for Inhibitors of the mTORC1 Signaling Pathway in MEF Cells (AID 2667); settings: series mostly up to 38.3 µM; further: potency means the concentration at half of the fitted maximal effect
In short: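 MEF (Tsc2-/-, p53-/-, WT Tsc2 re-expressed); cpd 24 h, 37 °C; PFA fix; Alexa-488 anti-p-rpS6 Ser235/236, PI, Hoechst; IN Cell imaging; Hoechst/Alexa-488 intensity ratio; % active cells, thresholds set from rapamycin and DMSO wells.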

[7] = Cytometry Cell-Based qHTS for Inhibitors of the mTORC1 Signaling Pathway in MEF cells (AID 2668); settings: mTORC1 pathway readout; series mostly up to 38.3 µM; further: potency means the concentration at half of the fitted maximal effect
In short: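 In MEFs grown in DMEM + 10% FBS, a 24 hrs compound exposure preceded imaging of phospho-rpS6 Ser235/236 by laser-scanning cytometry.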

[8] = target: Chromobox protein homolog 1 (Homo sapiens) (UniProt P83916); assay: qHTS Validation Assay for Inhibitors of HP1-beta Chromodomain Interactions with Methylated Histone Tails (AID 488953); settings: HP1-beta chromodomain / methylated histone peptide binding assay; series mostly up to 114 µM; further: nearly all actives have a fitted effect of over 50% in size; further: potency means the concentration at half of the fitted maximal effect
In short: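 HP1-beta (50 nM) preformed 30 min with biotinylated H3(1-18)K9me3 peptide (50 nM) in PBS pH 7.4, 0.01% Tween-20. Compounds added for 30 min at room temperature. Complex disruption read by AlphaScreen with streptavidin donor/nickel chelate acceptor beads (10 ug/mL each).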

[9] = Validation screen for small molecules that induce genotoxicity in human embryonic kidney (HEK293T) cells expressing luciferase-tagged ELG1 (AID 493106); settings: luminescence; series mostly up to 46.1 µM
In short: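 HEK293T cells expressing luciferase-tagged ELG1, 2,000 cells/well, exposed to compound 16 hr at 37 °C, 5% CO2. Luciferase read after ONE-Glo, 30 min at room temperature; increased signal indicates genetic stress.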

[10] = target: ATPase family AAA domain-containing protein 5 (Homo sapiens) (UniProt Q96QE3); assay: Validation screen for small molecules that inhibit ELG1-dependent DNA repair in human embryonic kidney (HEK293T) cells expressing luciferase-tagged ELG1 (AID 493107); settings: HEK293T ELG1-luciferase level, luminescence, 5-fluorouridine co-treatment, 16 h; series mostly up to 46.1 µM; further: nearly all actives have a fitted effect of over 70% in size; further: potency means the concentration at half of the fitted maximal effect
In short: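 HEK293T cells expressing luciferase-tagged ELG1, 2,000 per well, treated with 5-fluorouridine plus compound for 16 h at 37 C. ONE-Glo luminescence after 30 min at room temperature reports ELG1 reporter level.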

[11] = Nrf2 qHTS screen for inhibitors: Validation (AID 493153; active means well fitted inhibition curve with a large enough effect in the main read-out, with a control signal flat, not every such curve was filed as active); settings: A549 ARE-Fluc reporter, 18-24 h; viability change: measured here: cytotoxicity max response; luciferase luminescence, at 46.1 µM (top of the series)
In short: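 A549 cells carrying ARE-firefly luciferase reporter, 5000 cells/well in 5% FBS OPTI-MEM, treated with compound over a concentration series for 18-24 h at 37 C. Luciferase luminescence gave Nrf2 activity; CellTiter-Fluor fluorescence gave viability.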

[12] = Inducers of the Endoplasmic Reticulum Stress Response (ERSR) in human glioma: Validation (AID 504836); settings: human glioma cells, ER stress response reporter; series mostly up to 38.3 µM
In short: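 Stably transfected U87-MG human glioma cells carrying a GRP78-based luminescent sensor were seeded at 1000 cells/well, pin-dosed with compounds and incubated 16 h. Luciferase reagent was then added, and end-point luminescence was read after 10 min at room temperature.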

CP266 = assay: qHTS profiling for inhibitors of Plasmodium falciparum proliferation (AID 504749); further: nearly all actives have a fitted effect of over 60% in size; settings: P. falciparum in erythrocytes, SYBR Green DNA, 72 h; series mostly up to 12.8 µM
In short: as §1

[13] = target: Cytochrome P450 3A4 (Homo sapiens) (UniProt P08684); assay: qHTS for inhibitors of CYP3A4 against the NCATS DSHEA and TCM libraries (AID 1919971); settings: recombinant CYP3A4 enzyme activity, luminescence qHTS; series mostly up to 34.1 µM; further: potency means the concentration at half of the fitted maximal effect
In short: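 Luminescent P450-Glo format: compounds preincubated 15 min with enzyme and luciferin substrate, reaction run 30-45 min after NADPH regeneration solution. Intraplate controls: ketoconazole for CYP3A4 and CYP2C19, sulfaphenazole for CYP2C9.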

[14] = target: Cytochrome P450 1A2 (Homo sapiens) (UniProt P05177); assay: qHTS for inhibitors of CYPIA2 against the NCATS DSHEA and TCM libraries (AID 1919976); settings: recombinant CYP1A2 enzyme activity, luminescence; series mostly up to 37 µM; further: potency means the concentration at half of the fitted maximal effect
In short: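 Human CYP1A2 with pro-luciferin substrate (typically 100 mM KPO4), 15 min preincubation with compound, then 1x NADPH regeneration for 30-45 min at room temperature in the dark. Luciferin quantified by luciferase luminescence; furafylline intraplate control.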

[15] = Dual reporter qHTS for antagonist of Pregnane X Receptor (hPXR) against the NCATS DSHEA and TCM libraries: Fluorescence Readout (AID 1920061); settings: PXR dual reporter cells, antagonist mode; series mostly up to 40 µM
In short: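 In antagonist mode, 2 uM rifampicin was added to hPXR-Luc HepG2 cells alongside test substances, incubated 24 h at 37 C; luminescence gave reporter activity, and CellTiter-Fluor fluorescence (405/540 nm) gave viability.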

[16] = qHTS drug screen for cell cycle checkpoint inhibitors in PARPi-resistant BRCA-mutant ovarian cancer cell lines. (AID 1963452; calls by dose curve); settings: PEO1/OlaR viability, CellTiter-Glo luminescence, 96 h, stronger effect = lower value
In short: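 PEO1, PEO4 and PEO1/OlaR ovarian cancer cells, 600 per well, exposed 96 h at 37C to a dilution series. Viability read by CellTiter-Glo luminescence, normalized to DMSO and empty wells; activity summarized as Z-AUC.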

Chain of Cytochrome P450 1A2 (Homo sapiens) (P05177 whole entry, looked up): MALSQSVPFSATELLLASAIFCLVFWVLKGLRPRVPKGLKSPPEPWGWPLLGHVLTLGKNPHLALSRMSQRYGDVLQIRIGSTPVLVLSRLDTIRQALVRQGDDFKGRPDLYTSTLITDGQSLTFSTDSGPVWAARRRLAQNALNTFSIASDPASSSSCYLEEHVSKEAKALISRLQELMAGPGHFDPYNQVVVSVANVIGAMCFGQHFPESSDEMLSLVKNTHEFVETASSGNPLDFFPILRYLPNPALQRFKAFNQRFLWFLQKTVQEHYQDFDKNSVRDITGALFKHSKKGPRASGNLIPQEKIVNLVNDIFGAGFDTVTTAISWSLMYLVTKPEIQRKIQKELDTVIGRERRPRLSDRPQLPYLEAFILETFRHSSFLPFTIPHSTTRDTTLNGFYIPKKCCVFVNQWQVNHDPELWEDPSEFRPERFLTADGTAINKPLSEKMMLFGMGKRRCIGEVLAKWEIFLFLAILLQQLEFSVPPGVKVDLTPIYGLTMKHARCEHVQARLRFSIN
Chain of Cytochrome P450 3A4 (Homo sapiens) (P08684 whole entry, looked up): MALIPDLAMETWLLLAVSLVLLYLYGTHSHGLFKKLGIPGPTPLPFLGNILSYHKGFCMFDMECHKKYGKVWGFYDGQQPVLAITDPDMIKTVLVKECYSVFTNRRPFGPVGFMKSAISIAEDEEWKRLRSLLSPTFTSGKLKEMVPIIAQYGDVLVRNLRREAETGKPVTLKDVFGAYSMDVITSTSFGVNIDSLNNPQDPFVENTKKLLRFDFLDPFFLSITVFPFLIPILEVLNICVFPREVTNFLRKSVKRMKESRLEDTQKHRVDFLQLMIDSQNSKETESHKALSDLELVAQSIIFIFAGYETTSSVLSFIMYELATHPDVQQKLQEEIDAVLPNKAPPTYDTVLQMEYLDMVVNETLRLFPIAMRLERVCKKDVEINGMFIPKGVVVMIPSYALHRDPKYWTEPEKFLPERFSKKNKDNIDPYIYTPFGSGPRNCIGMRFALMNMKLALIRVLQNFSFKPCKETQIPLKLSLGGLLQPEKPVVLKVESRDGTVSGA
Chain of Chromobox protein homolog 1 (Homo sapiens) (P83916 whole entry, looked up): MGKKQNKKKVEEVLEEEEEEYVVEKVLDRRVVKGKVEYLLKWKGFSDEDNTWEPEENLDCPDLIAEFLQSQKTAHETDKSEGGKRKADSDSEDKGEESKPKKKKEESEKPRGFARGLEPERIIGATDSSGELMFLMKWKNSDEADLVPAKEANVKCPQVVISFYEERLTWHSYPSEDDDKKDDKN
Chain of Alpha-galactosidase (Coffea arabica) (Q42656 whole entry, looked up): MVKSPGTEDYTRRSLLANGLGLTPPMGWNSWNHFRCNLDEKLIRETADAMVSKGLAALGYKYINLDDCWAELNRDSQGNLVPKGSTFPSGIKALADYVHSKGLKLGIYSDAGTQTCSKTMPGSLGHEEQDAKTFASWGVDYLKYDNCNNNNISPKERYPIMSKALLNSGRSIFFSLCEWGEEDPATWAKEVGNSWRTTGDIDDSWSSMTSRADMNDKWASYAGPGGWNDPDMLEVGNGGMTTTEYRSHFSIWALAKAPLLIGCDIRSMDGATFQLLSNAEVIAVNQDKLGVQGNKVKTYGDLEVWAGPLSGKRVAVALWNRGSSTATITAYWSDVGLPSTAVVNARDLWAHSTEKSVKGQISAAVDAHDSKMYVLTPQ
Chain of ATPase family AAA domain-containing protein 5 (Homo sapiens) (Q96QE3 whole entry, looked up, the tested form may be a part): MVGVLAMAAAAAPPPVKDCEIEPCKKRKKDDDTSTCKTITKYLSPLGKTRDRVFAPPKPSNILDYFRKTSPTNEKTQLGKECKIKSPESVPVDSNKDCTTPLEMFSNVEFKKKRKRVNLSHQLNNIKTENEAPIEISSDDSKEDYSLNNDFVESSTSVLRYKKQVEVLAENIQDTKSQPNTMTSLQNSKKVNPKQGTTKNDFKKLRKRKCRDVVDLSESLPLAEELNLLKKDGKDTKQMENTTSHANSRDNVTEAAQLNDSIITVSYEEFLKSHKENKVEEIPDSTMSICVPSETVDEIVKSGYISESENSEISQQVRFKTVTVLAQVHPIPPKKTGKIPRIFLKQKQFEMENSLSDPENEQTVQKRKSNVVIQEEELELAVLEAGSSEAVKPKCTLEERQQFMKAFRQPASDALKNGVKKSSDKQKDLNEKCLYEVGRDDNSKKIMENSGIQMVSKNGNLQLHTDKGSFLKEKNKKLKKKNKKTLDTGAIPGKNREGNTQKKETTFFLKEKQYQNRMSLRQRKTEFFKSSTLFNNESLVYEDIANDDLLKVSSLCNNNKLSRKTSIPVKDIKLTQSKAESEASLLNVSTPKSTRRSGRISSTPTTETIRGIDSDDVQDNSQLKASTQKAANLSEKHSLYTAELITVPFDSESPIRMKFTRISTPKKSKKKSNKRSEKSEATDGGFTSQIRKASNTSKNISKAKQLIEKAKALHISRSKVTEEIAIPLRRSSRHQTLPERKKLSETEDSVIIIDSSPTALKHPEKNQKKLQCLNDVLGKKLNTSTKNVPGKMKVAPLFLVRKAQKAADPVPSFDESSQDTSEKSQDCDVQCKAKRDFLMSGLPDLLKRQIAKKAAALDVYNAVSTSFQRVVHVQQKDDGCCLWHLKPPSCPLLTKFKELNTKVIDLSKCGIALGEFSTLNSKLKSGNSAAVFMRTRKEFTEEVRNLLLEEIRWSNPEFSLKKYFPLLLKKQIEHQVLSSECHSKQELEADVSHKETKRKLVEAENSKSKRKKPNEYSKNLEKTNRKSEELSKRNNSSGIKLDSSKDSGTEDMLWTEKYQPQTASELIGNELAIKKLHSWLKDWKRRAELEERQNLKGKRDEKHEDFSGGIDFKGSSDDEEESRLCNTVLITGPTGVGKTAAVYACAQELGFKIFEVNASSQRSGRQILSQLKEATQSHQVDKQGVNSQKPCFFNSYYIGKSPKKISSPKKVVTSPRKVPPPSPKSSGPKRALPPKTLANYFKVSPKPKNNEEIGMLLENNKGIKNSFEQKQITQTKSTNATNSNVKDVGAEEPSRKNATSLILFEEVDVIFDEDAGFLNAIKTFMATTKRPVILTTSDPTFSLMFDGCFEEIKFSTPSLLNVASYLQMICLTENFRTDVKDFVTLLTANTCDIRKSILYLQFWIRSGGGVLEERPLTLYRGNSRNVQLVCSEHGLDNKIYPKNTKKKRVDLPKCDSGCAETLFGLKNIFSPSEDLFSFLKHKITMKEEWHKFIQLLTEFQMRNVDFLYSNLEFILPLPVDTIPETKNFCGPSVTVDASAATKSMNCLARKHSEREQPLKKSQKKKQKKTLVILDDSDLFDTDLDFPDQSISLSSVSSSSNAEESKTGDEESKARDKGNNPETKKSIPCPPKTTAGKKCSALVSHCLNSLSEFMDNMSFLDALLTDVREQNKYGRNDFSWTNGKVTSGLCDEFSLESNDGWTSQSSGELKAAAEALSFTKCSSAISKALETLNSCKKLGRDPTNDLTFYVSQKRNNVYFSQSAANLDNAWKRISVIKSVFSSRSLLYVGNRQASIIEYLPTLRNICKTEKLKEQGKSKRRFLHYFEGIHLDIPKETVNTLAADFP

C[C@]12CC[C@H](OS(=O)(=O)O)CC1=CCC1C2CC[C@]2(C)C(=O)CC[C@@H]12 (stereo not given in full)
Potency (ATS95): inactive
Potency (CP203): inactive
Potency (CP262): inactive

CN(C)C/C=C/C(=O)Nc1cccc(C(OCCN2CCCCC2)c2cc3nccc(C(=O)O)c3s2)c1 (stereo not given)
Potency [1]: inactive

CCCCN1C2CCC1CC(OC(c1ccc(F)cc1)c1ccc(F)cc1)C2 (stereo not given)
Potency [2]: 10 µM (active)
outcome [3]: inactive
outcome [4]: inactive

CC(C)=CCC[C@](C)(O)[C@H]1CC[C@@]2(C)[C@H]1[C@@H](O)CC1[C@@]3(C)CC[C@@H](O[C@@H]4O[C@H](CO)[C@@H](O)[C@H](O)[C@H]4O)C(C)(C)C3CC[C@]12C (stereo not given in full)
Potency [1]: inactive

C[C@H]1C2Cc3ccc(O)cc3[C@]1(C)CCN2CC1CC1
Potency [5]: inactive
Potency [6]: inactive
Potency [7]: inactive
Potency [8]: inactive
outcome [9]: inactive
Potency [10]: inactive
outcome [11]: inactive
viability change [11]: -0.82%
outcome [12]: inactive

CC(C)(O)C1C2OC(=O)C1[C@]1(O)C[C@H]3O[C@]34C(=O)O[C@H]2[C@]14C (stereo not given in full) (tested in a mixture with another compound)
Potency (ATS95): inactive
Potency (CP203): inactive
Potency (CP262): inactive
Potency (CP266): inactive

Oc1ccc2c3c1O[C@H]1[C@@H](O)CC[C@@]4(O)C(C2)N(CC2CCC2)CCC314 (stereo not given in full)
Potency (ATS95): inactive
Potency (CP266): inactive

O=c1ccc2ccc3occc3c2o1
Potency [1]: inactive

O=S(=O)(O)O
Potency [13]: inactive
Potency [14]: 35.5 µM (active)
outcome [15]: inactive

COc1cc2c(cc1O)CC1NCCc3cc(OC)c(OC)c-2c31 (stereo not given)
Potency [14]: 15.8 µM (active)
outcome [15]: inactive

COC1=CC(=O)OC(CCc2ccccc2)C1 (stereo not given)
Potency [13]: inactive
outcome [15]: inactive

COC1=CC(=O)O[C@@H](/C=C/c2ccc3c(c2)OCO3)C1
Potency [13]: 14.1 µM (active)
Potency [14]: 11.2 µM (active)
outcome [15]: inactive

COc1cc(OC)c(/C=C2/C(=O)Nc3ccccc32)c(OC)c1
outcome [3]: inactive
outcome [4]: inactive
Potency [8]: 31.6 µM (active)
outcome [9]: inactive
Potency [10]: 16.4 µM (active)
outcome [12]: inactive

C[C@]12CC[C@H]3[C@@H](CCC4=CC(=O)CC[C@@]43C)[C@@H]1CC[C@@H]2O
Potency (CP203): inactive
Potency (CP262): inactive
Potency (CP266): inactive

CN1[C@@H]2CC(O)C[C@H]1[C@@H]1O[C@@H]12 (stereo not given in full)
Z-AUC [16]: 0.552 (inactive)
Z-AUC ([16]; measured here: PEO1 parental Z-AUC): 0.772
Z-AUC ([16]; measured here: PEO4 Z-AUC): 1.01

S=C(S)N1CCCC1
Potency [2]: 3.98 µM (active)
outcome [3]: inactive
outcome [4]: inactive
Potency [5]: 2.61 µM (active)
Potency [6]: 2.93 µM (active)
Potency [7]: 4.65 µM (active)
Potency [8]: 44.7 µM (active)
outcome [9]: inactive
outcome [12]: inactive
